The panel holds about 83,000 compounds, 20% with a hit somewhere; the sample as a whole holds those more often.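 Results are percent growth after 48 hours of single-concentration exposure. 100 means growth as in untreated cells, lower positive values show inhibition; negative values down to -100 show cell death.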 A number with no mark means an inactive call. Active and inactive are the calls of the source. Rule for the calls: active = growth percent below 10; inactive = the rest.
Each compound was assayed on HL-60(TB) leukemia (assay: NCI-60 one-dose screen, 48 h (100 = growth as untreated, 0 = no growth, -100 = all killed)). Conditions: 10 µM unless noted.

Row | SMILES | growth
1 | N#CCCCCCn1c2ccccc2c2c3c(c4c5ccccc5[nH]c4c21)C(=O)N(O)C3=O | -46% (active)
2 | CCCCCCCCCCCCCCCCCN | 95.9%
3 | CC1=CC(=O)C(C(C)C)=CC1=Nc1cc(Br)c(O)c(Br)c1 | -9.85% (active)
4 | O=C1NCN(c2ccccc2)C12CCN(CCCC(c1ccc(F)cc1)c1ccc(F)cc1)CC2 | 32.6%
5 | CCCCCCCC/C=C\CCCCCCCCOc1ccccc1CC(=O)NCC[N+]1(C)CCCC1 | 2.25% (active)
6 | COc1cc(OC)cc(C2CC(=O)Nc3c2c(C)nn3-c2nc3ccccc3[nH]2)c1 (centres undefined) | 9.31% (active)
7 | O=C1OCC2=C1C(c1cccc(F)c1)c1cc3c(cc1N2CCO)OCO3 (centres undefined) | -28.9% (active)
8 | COc1cc(C2Nc3ccccc3S2)cc(CN2CCOCC2)c1O (centres undefined) | 80.6%
9 | S=c1[nH]nc(Cn2c3ccccc3c3ccncc32)o1 | 87.6%
10 | Cc1ccc(C(=O)Nc2ccc(CN3CCN(C)CC3)c(C(F)(F)F)c2)cc1C#Cc1cnc2cccnn12 | -71.9% (active)
11 | C=C1C(=O)O[C@H]2[C@H]1CC/C(COC(=O)c1ccc(Br)cc1)=C\CC[C@@]1(C)O[C@@H]21 | -45.6% (active)
12 | N#CC1C(c2ccc(Cl)cc2)=Nc2c(c(-c3ccccc3)nn2-c2ccccc2)C12C(=O)Nc1ccc(Cl)cc12 (centres undefined) | -1.59% (active)
13 | CCOC(=O)c1sc(N)nc1-c1ccccc1 | 98.3%
14 | CO[C@H](C(=O)[C@@H](O)[C@@H](C)O)[C@@H]1Cc2cc3cc(O[C@H]4C[C@@H](O[C@H]5C[C@@H](O)[C@H](O)C(C)O5)[C@H](O)C(C)O4)c(C)c(O)c3c(O)c2C(=O)[C@H]1O[C@H]1C[C@@H](O[C@H]2C[C@@H](O[C@H]3C[C@](C)(O)C(=O)C(C)O3)[C@@H](O)C(C)O2)[C@H](O)C(C)O1 (some centres undefined) | 2.34% (active)
